Source: PubChem
An excerpt weighted towards active compounds, which were near 1.3% of everything screened.
TCR activator – activators of T cell receptors. AID 504894. 330,000 tested, under 10 active. Potency, µM (doses to about 9.22 µM), for inactives: at the highest dose activation of IL-2 secretion, usual class: activators. primary human leukocytes, anti-CD3, IL-2 HTRF, 48 h; further: % of control where 0% means no effect
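IL-2 produced over 48 hr by a-CD3 bead-stimulated primary human leukocytes exposed to compounds was detected with a homogeneous time-resolved FRET immunoassay, 665nm acceptor signal after 320nm excitation.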
p53 reactivator – re-activators of mutant p53; H1299 p53-A138V BP100-luciferase reporter, luminescence, 24 h; Potency, µM (highest dose often 92.2 µM), without a hit: at the highest dose activity change, positive = activation, most hits filed as activators; hit rate 0.063% among 320,000; further: potency means the concentration at half of the fitted maximal effect; % of control where 0% means no effect; nearly all actives have a fitted effect of over 45% in size
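H1299 (p53-null), stable ts p53-A138V + BP100-Luc; 1000 cells/well, Opti-MEM/10% FBS; cpd 4 pt, 1:5; 24 h, 37 deg C, 5% CO2; detection reagent 10 min RT; luminescence.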
IL2 activator – IL-2 activation. IL-2 activation reporter assay, cell-based qHTS; stimulated with anti-CD3/CD4/CD28 beads; in transgenic mouse T cells. activation, % (series mostly up to about 46 µM). hit rate 0.065% among 360,000. AID 652025; in the data active means activation above about 50%; inconclusive means mostly about 30% to 49%; further: 0% is about no effect
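Readout is EGFP and DsRed signal by fluorescent plate cytometry after 18 h at 37 degrees C. Transgenic mouse T cells (750/well) received compound for 60 min before bead stimulation (anti-CD3, anti-CD4, anti-CD28); memory T cells served as non-tolerant control.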
Mito fusion act – mitochondrial division inhibition or fusion activation; AID 485298; Potency, µM (titrated, usually from 46.1 µM), without a hit: at the highest dose growth rescue (activation), hits mostly activators; S. cerevisiae fusion-defective mutant growth rescue, CellTiterGlo 48 h; hit rate 0.23% among 320,000; further: potency means the concentration at half of the fitted maximal effect; % of control where 0% means no effect; nearly all actives have a fitted effect of over 45% in size
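Growth-rescue viability read-out: after 48 h at the non-permissive 37C in glycerol/ethanol YPEG, yeast mitochondrial fusion mutants are measured by CellTiterGlo luminescence; compounds (23 nl pinned per well) restoring growth score as division inhibitors or fusion activators.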
BRCA1 expr act – activators of BRCA1 expression; MCF7-BRCA1-FFLuc reporter, luminescence, 48 h; response scale: scaled: vehicle 0%, 10 µM genistein 100%; Potency, µM (series often up to 46.1 µM), inactives show at the top dose activation, usual class: activators; hit rate 1.1% among 380,000; further: potency means the concentration at half of the fitted maximal effect; nearly all actives have a fitted effect of over 80% in size
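MCF7-BRCA1-FFLuc, 2000 cells/well; 2 h attach, 37 °C/5% CO2; compound 48 h; luciferase substrate 15 min; luminescence end-point. Norm. to genistein 10 microM max activation and DMSO; concentration-response curves fitted.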
Starred values were filed as active, the others as inactive; ? = inconclusive; . = no result shown; ! = not confirmed by another sample; [ ] = dose if it differs, or a comment. Unless noted, the call rests on the fitted dose curve; in most records, active means well fitted curve in the direction sought with a large enough effect; inconclusive means small, poorly fitted or top-dose-only effect, or another doubt; inactive means no such curve, though single readings can be large; an effect the other way counts as inactive or inconclusive.

SMILES	TCR activator	p53 reactivator	IL2 activator	Mito fusion act	BRCA1 expr act
Cc1ccccc1OCC1Cc2c(nc(N)c(C#N)c2N)O1 (stereo not given)	-6%	?	2	0%	6.3µM*
Cc1ccc(CSc2nc3ccsc3c(=O)n2Cc2ccccn2)cc1	-1%[46.1 µM]	-7%	-5	?	1%
CCCc1nnc(NC(=O)c2cc3ccccc3o2)s1	6%	26%	-3	9%	5µM*
Cc1cccc(-c2nnc(SCC(=O)N3CCCC3)o2)c1	3%	22%	1	6%	7.1µM*
O=c1c2ccccc2oc2ncccc12	8%	12%	0	0%	13µM*
CCOC(=O)c1ccccc1NC1c2ccccc2C(=O)N1C1CCN(C(=O)OCC)CC1 (stereo not given)	-2%[46.1 µM]	-23%	0	35µM*	-43%
N=c1c(S(=O)(=O)c2ccc(Cl)cc2)cc2c(=O)n3ccccc3nc2n1Cc1cccnc1	-1%	3%	151*	-6%	21%
CCSc1nn(CC(=O)Nc2cccc(CC)c2)c(N)c1S(=O)(=O)c1ccccc1	.	.	.	.	-38%
CCCc1nnc(NC(=O)c2cc3ccccc3oc2=O)s1	-1%	6%	0	-2%	-19%
CCC(=O)Nc1ccc2nc(C3CC3)n(Cc3ccccc3)c(=O)c2c1	-11%	15%	1	6%	4µM*
CCOc1cccc(Nc2ccc([N+](=O)[O-])cn2)c1	4%	.	-3	0%	74%
O=S(=O)(c1ccccc1Cl)N1CCN(c2nc(-c3ccccc3)nc3ccccc23)CC1	.	.	.	.	-22%
CN(C)c1cc(F)c(C=O)cc1F	.	.	.	.	12%
O=C(c1cccs1)N1CCCc2ccccc21	2%	-7%	0	4%	-18%
COc1ccc(NC(=O)n2nc(OC(=O)c3cccs3)cc2N)cc1	-3%	12%	-2	-5%	13µM*
CN(C)C(=S)Nc1nc2ccccc2s1	-7%	10%	-2	12%	3.5µM*
COc1ccc(C(=O)c2cn(CC(=O)Nc3ccc4c(c3)OCCO4)c3ccc(OC)cc3c2=O)cc1	.	.	.	.	6%
O=C(Nc1cccc2nsnc12)c1cccs1	2%	?	2	-2%	7.1µM*!
N.N.N.N.N.N.N.N.N.N.N.N.N.N.O.O.[Ru+4].[Ru+5].[Ru+5]	.	.	.	-39%	.
CSc1cccc(NC(N)=O)c1	4%	-1%	0	-2%	4%
COc1ccc2c(c1)c1c(c(=O)n(-c3ccccc3C)c(=O)n1CC(=O)N1CCCC1)n2C	.	.	.	.	15%
Cc1oc(-c2ccccc2F)nc1CS(=O)(=O)CC(=O)NC(C)CCc1ccccc1 (stereo not given)	-4%	-6%	-1	11µM*	-7%
O=[N+]([O-])c1cccc(-c2ccc(SCc3ccccn3)nn2)c1	2%	?	-3	1%	6.3µM*
C=C(Cl)COc1ccc2c(CCCC)cc(=O)oc2c1	2%	4%	0	27%	47%
CCOC(=O)c1cnc2ccc(C(=O)OC)cc2c1Nc1cccc(C(=O)O)c1	13%	-2%	0	5%	1%
SMILES	TCR activator	p53 reactivator	IL2 activator	Mito fusion act	BRCA1 expr act
O=C(Cc1cccc2ccccc12)NO	.	.	.	.	0%
Cc1cccc(/C=N/NC(=O)Cc2cccs2)c1	1%	7%	0	-3%	11µM*
COc1cc(OC)cc(C(=O)/C=C2\Sc3ccccc3N2C)c1	1%	2%	0	-1%	48%
CCOc1c(Br)cc(C(N)=O)cc1OCc1ccccc1	1%[46.1 µM]	3%	-1	11µM*	-35%
CC(=O)c1cccc(-n2c(=O)c3c4c(sc3n(Cc3ccccc3Cl)c2=O)CN(C(C)=O)CC4)c1	.	.	.	.	0%
CCOC(=O)c1ccc(-c2nnc(-c3ccc(Cl)cc3Cl)o2)cc1	2%	.	-1	6%	0.89µM*
CN(C)S(=O)(=O)c1ccc(NC(=O)c2ccc(Br)o2)cc1	8%	2%	2	2%	44%
O=C(NCc1ccccn1)Nc1ccc(Cl)cc1Cl	6%	?	0	-3%	7.9µM*
COc1ccccc1-c1cc2nc(C)c(CCC(=O)NCc3cccc(Cl)c3)c(C)n2n1	.	.	.	.	0%
C=CCNc1ncnc2c1cnn2-c1cccc(C)c1	9%	13%	-4	-4%	2.2µM*
Cc1ccccc1OCC(=O)NCC(=O)OCC(=O)c1ccc(-c2ccccc2)cc1	.	.	.	.	0%
Cn1cccc1C(=O)N/N=C/c1c(Cl)cccc1Cl	-5%	?	4	4%	6.3µM*
Cc1cc[n+](CC#N)cc1	.	.	.	.	1%
Cc1nn(-c2ccccc2)c(/N=C/c2ccccc2O)c1-c1ccccc1	-3%[46.1 µM]	?	-2	1%	13µM*
CC(=O)n1nc(-c2ccc(C)cc2)nc1NCc1ccc(F)cc1	8%	?	0	0%	3.2µM*
O=C(C[n+]1cc(-c2ccc(F)cc2)n2c1CCC2)c1cccs1	1%	21%	-1	-3%	2µM*
Cn1cccc1/C=N/NC(=O)c1ccccn1	0%	17%	-5	-1%	10µM*
O=C(Cc1cccs1)NCc1ccccc1Br	-7%	15%	-2	7%	2.2µM*
C/C(=N\OCC(=O)NCC(F)(F)F)c1cc2ccccc2o1	-2%[46.1 µM]	?	1	-3%	13µM*
O=C(Cc1ccc(Br)cc1)c1ccc(O)cc1O	2%	?	0	7%	11µM*
CNC(=O)c1c(Cl)cnn1-c1ccc(F)cc1	-1%	4%	2	2%	102%
O=C(Nc1ccccc1)Nc1ccccc1	1%	.	-1	.	?
O=C(NCc1ccccc1)c1cc(-c2ccco2)on1	-5%	?	-1	-4%	11µM*
O=C(NC(=S)NCC1CCCO1)c1ccc(Cl)cc1 (stereo not given)	-26%[46.1 µM]	?	1	-2%	?
O=C(Nc1cccc([N+](=O)[O-])c1)NC1CCCCCCC1	1%	14%	-3	-17%	6.3µM*
SMILES	TCR activator	p53 reactivator	IL2 activator	Mito fusion act	BRCA1 expr act
COc1ccc(OCCC(=O)N2CCN(C)CC2)cc1	3%	.	0	1%	-7%
N#CN=c1snc(-c2ccccc2)n1-c1ccc(Br)cc1	.	.	.	.	-52%
CC(=O)c1ccc(NCCC(=O)c2ccccc2)cc1	-2%	-11%	-2	-6%	11µM*
O=[N+]([O-])c1ccc(O/N=[N+](\[O-])N2CCCCC2)c([N+](=O)[O-])c1	.	.	.	.	6%
Cc1ccc(N2Cc3ccccc3C2=O)cc1	0%	.	1	-4%	?
COc1ccc(C(=O)O/N=C(\N)c2ccncc2)cc1OC	0%[46.1 µM]	?	0	-1%	32%
CNc1ccc(C=O)cc1Br	.	.	.	.	2%
